In all, about 81,000 sequences were measured (“one-hybrid fitness for binding parS DNA”: median about -0.17, highest 2% from about 0.51 on). Only a selection was taken, and the highest values are over-represented in it overall.
B1: Caulobacter ParB omega fusion; a variant is named by its letters at X, in order, B8GW30 (parent)
chain: MESVVVGEPGMSEGRRGLGRGLSALLGEVDAAPAQAPGEQLGGSREAPIEILQRNPDQPRRTFREEDLEDLSNSIREKGVLQPILVRPSPDTAGEYQIVAGERAWRAAQRAGLKTVPIMVRELDDLAVLEIGIIENVQRADLNVLEEALSYKVLMEKFERTQENIAQTIGKSXSHVANXMRLLXLPDEVQSYLVSGELTAXHARAIAAAADPVALAKQIIEGGLSVRETEALARKAPNLSAGKSKGGRPPRVKDTDTQALESDLSSVLGLDVSIDHRGSTGTLTITYATLEQLDDLCNRLTRGI

Variants of: B1
Experiment: one-hybrid fitness for binding parS DNA (scaled: cognate 1, non-cognate 0); higher = stronger binding
Conditions: with parS DNA site
In short: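 The reporter was HIS3, with the binding site 19 bp from the promoter, in E. coli USO used for bacterial one-hybrid selection of Caulobacter ParB libraries with four specificity codons randomised. Growth was on M9 lacking histidine, with 0.1 mM IPTG and 5 mM 3-AT, for 48 hours at 37°C. Illumina sequencing covered plasmids before and after selection; three replicate libraries were pooled and variants with under 10 reads dropped. A fitness score is the log change in variant-to-wild-type read ratio, rescaled to the cognate and non-cognate references.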

Variant	one-hybrid fitness for binding parS DNA
PVNK	≤ 0.2
RQKD	≤ 0.2
RQKY	0.581
RQYY	0.494
RQVD	≤ 0.2
RQKS	0.864
RQVS	0.937
RQKP	≤ 0.2
RQVY	0.375
RQVN	0.316
TGHV	≤ 0.2
GPHD	≤ 0.2
RAYD	≤ 0.2
RAYG	1.01
RARD	≤ 0.2
RAYH	≤ 0.2
RANG	1
RACG	0.971
RACY	0.435
RANQ	≤ 0.2
RARG	0.956
RARP	≤ 0.2
RACF	0.228
RANE	≤ 0.2
PSYN	≤ 0.2
WIKS	≤ 0.2
SDEV	≤ 0.2

Variant	one-hybrid fitness for binding parS DNA
WGFG	≤ 0.2
PYGM	≤ 0.2
CARA	≤ 0.2
PAYT	≤ 0.2
APAI	≤ 0.2
YGRH	≤ 0.2
RALD	≤ 0.2
RAGH	0.268
RASR	≤ 0.2
RASF	0.234
RAHG	1.01
RALP	≤ 0.2
RAGP	≤ 0.2
RAHP	0.241
RAGG	0.99
RASG	1
RAHK	≤ 0.2
RALG	1.01
ACSG	≤ 0.2
LMLS	≤ 0.2
QSHN	≤ 0.2
TPPK	≤ 0.2
GNDG	≤ 0.2
GGIR	≤ 0.2
HVTA	≤ 0.2
LPSV	≤ 0.2
VEFL	≤ 0.2

Variant	one-hybrid fitness for binding parS DNA
RAQG	1
RADG	0.908
RAQY	0.469
RAQK	≤ 0.2
RADD	≤ 0.2
RADN	0.372
QSRC	≤ 0.2
AVDS	≤ 0.2
RKHQ	≤ 0.2
RKHM	0.21
RKLC	0.921
RKSH	≤ 0.2
RKSD	≤ 0.2
RKRC	0.737
RKRM	0.281
RKHC	0.882
RKLM	0.272
RKRK	≤ 0.2
RKLR	≤ 0.2
RKSC	0.812
DVNN	≤ 0.2
VNYS	≤ 0.2
PWEG	≤ 0.2
NNLY	≤ 0.2
VLIA	≤ 0.2
